# Screening data as filed in PubChem BioAssay.
# Hits are enriched below; roughly 2.8% of the tested compounds scored in any of these assays.
# LGR2 antag – inhibitors of bursicon-induced Drosophila LGR2 receptor cAMP signaling. HEK293 LGR2, CRE-luciferase, bursicon-stimulated, 4 h. inhibition, % at 9.99 µM. 380,000 tested, 0.35% active. AID 720647;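 active = drop in luminescence signal, shown as inhibition above about 50% in the replicate tests, limit read from the data, passing the limit was not always enough; inconclusive = probably only some replicates passing the limit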;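 also: agonist challenge used bursicon conditioned medium at about half maximal strength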
# EWS-Fli inh – EWS/Fli transcriptional activity inhibition | A673 NR0B1-luciferase reporter, viability-normalised | inhibition, % at 12.6 µM | 350,000 tested, 0.67% active | AID 651661;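 active = mean inhibition of at least 50% after viability correction, with every replicate also passing that limit; inconclusive = mean reaches 50% but only one of two replicates passes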;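 also: firefly luciferase signal divided by Alamar Blue viability fluorescence both relative to DMSO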
# PAX8 inh HTS – inhibitors of PAX8 transcriptional activity in RMG-I cells | RMG-I TPO-luciferase reporter, SteadyGlo, 24 h | inhibition, % at 12.6 µM | 360,000 tested, 1.2% active | AID 652154;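 active = mean replicate inhibition at least 60% with every replicate also reaching 60%; inconclusive = only one of the two criteria is met; inactive = mean below 60% and not all replicates reaching 60%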;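 also: luciferase light reporting Pax8 driven TPO promoter activity; plate controls were median of neutral control wells for no effect and mitoxantrone controls for full effect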
# TROY signal inh – TROY signaling inhibition | Q293 LMP1-TROYcd NF-kB luciferase reporter, 4 h | inhibition, % at 10 µM | 360,000 tested, 0.98% active | AID 1347056;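 active = compounds whose plate-normalised and pattern-corrected inhibition of the luciferase reporter signal at the single screening dose is 50% or more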
# TWEAK-Fn14 inh – blocks TWEAK-Fn14 interaction in a reporter cell assay; TWEAK-stimulated Fn14 reporter cells, luciferase luminescence, 8 h; inhibition, % at 10 µM; 360,000 tested, 2% active; AID 1159606; in the data active = inhibition above about 50%
# An asterisk follows results filed as active; ? = inconclusive; / = no result given; ! = not active in a repeat.
SMILES,LGR2 antag,EWS-Fli inh,PAX8 inh HTS,TROY signal inh,TWEAK-Fn14 inh
O=C(Nc1cc(Cl)cc(Cl)c1)c1cccc(OC(F)F)c1,-2.3,/,/,39.0,59.5*
Cc1ccccc1NC(=O)c1cccc(NC(=O)c2ccco2)c1,-7.0,-6.7,-19.9,-0.9,-4.6
O=C(Nc1ccccc1)c1ccc(Nc2c([N+](=O)[O-])cc([N+](=O)[O-])c3ccccc23)cc1,21.2,/,17.7,1.3,30.1
O=[N+]([O-])c1nn(-c2ccccc2)n(O)c1=NCCc1ccccc1,-24.6,/,/,-44.6,-3.2
Cn1cc(CN2CCCC(CO)(Cc3cccc(Cl)c3)C2)cn1 (stereo not given),8.6,-1.4,-7.9,10.5,-3.4
Cc1noc(C)c1NC(=O)Nc1ccc2c(c1)C(=O)N([C@@H](C)CO)C[C@@H](C)[C@@H](CN(C)C(=O)Nc1ccccc1)OCCCC[C@@H](C)O2,-16.8,-15.7,-12.4,/,/
COc1cccc(S(=O)(=O)N(C)C[C@H]2OCc3ccccc3-c3c(n(C)c4ccccc34)C(=O)N([C@H](C)CO)C[C@H]2C)c1,4.6,22.6,85.8*,/,/
CC1(C)CC(NC(=O)c2ccc(F)cc2)CC(C)(C)N1,-16.4,-1.5,3.3,-0.9,3.5
C=C1C(=O)OC2C1CCC(C)=C1C(=O)C3OC3(C)C12 (stereo not given),98.7*,47.2,/,40.8,95.0*
O=C(Cn1ncc(Cl)c(Cl)c1=O)NC1CCCCC1,2.6,50.8*,54.4,31.9,84.0*
Cc1nc2cc(-c3ccccc3)nn2c(N)c1-c1ccccc1,7.4,5.5,-191.8,72.5*,73.8*
CCOC(=O)c1cn2nc(N3CCCCC3)ccc2n1,88.2*,-115.6,40.7,70.9*,89.2*
Cc1ccc(C(=O)NCC(=O)Nc2ccc3c(c2)CCC3)cc1,-65.2,-42.6,/,-19.7,-14.7
COc1ccc(NC(=O)CCS(=O)(=O)c2ccc(Cl)cc2)cc1,5.8,-7.5,-5.9,-6.7,-18.6
CCN(CC)c1ccc(C(=C2C=CC(=[N+](CC)CC)C=C2)c2ccc(N(CC)CC)cc2)cc1,/,34.3,112.8*,90.8*,103.0*
Cc1ccc(NS(=O)(=O)c2cc(NC(=O)c3ccc4c(c3)NC(=O)CS4)ccc2Cl)c(C)c1,3.3,-1.4,40.9,48.6,66.3*
CO[C@H]1CN(C)C(=O)c2cc(NS(C)(=O)=O)ccc2OC[C@H](C)N(S(C)(=O)=O)C[C@@H]1C,-16.3,-7.8,/,/,/
CCCNC(=O)Nc1ccc2c(c1)C(=O)N(C)C[C@H](OC)[C@H](C)CN(Cc1ccccn1)[C@@H](C)CO2,4.5,-15.5,-4.6,/,/
COC(=O)c1c[nH]c2c1-c1cc(C(=O)OCc3ccccc3)n(S(=O)(=O)c3ccc(C)cc3)c1C(=O)C2=O,9.0,4.2,9.3,57.1*,98.9*
O=C(Nc1nc(-c2ccc3c(c2)OCCO3)cs1)c1ccc(S(=O)(=O)N2CCCCC2)cc1,26.8,/,/,11.4,32.1
COc1ccc(-c2cn3ccccc3n2)cc1,24.6,15.2,-12.2,11.1,51.0*
Cc1cc(NC(=O)CCCS(=O)(=O)c2nc(-c3cccs3)cc(C(F)(F)F)n2)no1,23.6,/,106.1*,66.4*,60.0*
O=C(NCC1CC1)[C@H]1[C@H](CO)[C@H]2Cn3c(cccc3=O)[C@H]2N1Cc1cccc(F)c1,-4.6,/,-21.7,/,/
C[C@@H]1CN([C@@H](C)CO)C(=O)c2cc(-c3ccccc3F)cnc2O[C@@H]1CN(C)C,-5.9,-6.9,/,/,/
Fc1ccc(NC(=S)NCc2ccccc2)cc1,-10.2,18.4,-22.1,13.4,106.5*
NC(=O)c1sc2nc3c(c(-c4cccnc4)c2c1N)CCC3,/,/,/,-16.0,-5.9
Cc1ccc2ccc(C(Nc3ccccc3)c3ccc(C(C)C)cc3)c(O)c2n1 (stereo not given),-48.3,9.1,18.1,/,/
O=C(C[C@H]1CC[C@H](NC(=O)c2cccnc2)[C@@H](CO)O1)NCc1ccc(Cl)c(Cl)c1,6.3,-0.4,1.8,/,/
CC(=O)c1sc(NC(=O)CCS(=O)(=O)c2ccc(Cl)cc2)nc1C,-6.4,5.9,89.3*,-14.4,13.4
Cc1cc(C(=O)COC(=O)c2ccc[nH]c2=O)c(C)n1-c1ccccc1,/,-11.3,-34.8,71.1*,58.4*
